An excerpt weighted towards active compounds, which were near 19% of everything screened.
HepG2 viability: counter-screen for TGF-b inhibitors: cytotoxicity in HepG2 cells. actives 0.76% (n = 410,000). Potency, µM (highest dose often 46.1 µM), without a hit: at the highest dose activity change, negative = cytotoxicity, usual class: cytotoxic. HepG2 CAGA-GFP viability, ATP luminescence, 18 h; also: potency is read from the fitted curve at half-maximal effect
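HepG2 CAGA-GFP cells (1000/well, DMEM with 1% FBS) received compound, then TGF-beta at 500 pg/mL final, and were incubated 18 hours at 37 degrees C. Viability was read by CellTiter-Glo luminescence. Media-only wells were set as complete cell-killing and DMSO as no toxicity.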
TGFb inhibitor: blocks TGF-b signaling | HepG2 CAGA-GFP TGF-b/SMAD3 reporter, GFP fluorescence, 18 h; TGF-beta stimulated, 500 pg/mL final | Potency, µM (series often up to 46.1 µM), for inactives: at the top dose activity, negative = inhibition, actives largely listed as inhibitors | actives 1.2% (n = 410,000); also: potency is read from the fitted curve at half-maximal effect; % is scaled to controls: 0 for no effect and ±100 for the full control effect; nearly all actives have a fitted effect of over 65% in size
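Cell-based qHTS in HEPG2 carrying a CAGA-GFP Smad reporter; compounds added before 500 pg/mL final TGF-beta, 18 h incubation at 37 degrees C, GFP fluorescence quantified per cell by imaging cytometry.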
IL1B secr inh: inhibitors of inflammasome signaling (IL-1 beta secretion) | actives 4.7% (n = 360,000) | activity change, % at 57.5 µM | THP-1 LPS/ATP IL-1B secretion, AlphaLISA, 16 h; stronger effect = lower value; in the data active = activity change below about -50%; inconclusive = mostly about -30% to -49%; also: % is scaled to controls: 0 for no effect and ±100 for the full control effect
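THP-1 cells pretreated 1 hr with compounds (up to 57.5 uM final), then stimulated with LPS (250 ng/mL final) plus ATP (1.25 mM final); secreted IL-1B measured by AlphaLISA after 16 hr, decreased signal indicating inhibition.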
DT40 TDP1 no CPT: qHTS for Inhibitors of human tyrosyl-DNA phosphodiesterase 1 (TDP1): qHTS in cells in absence of CPT | Potency, µM (top dose mostly 46.2 µM), inactives show at the highest dose activity change, negative = growth inhibition, most hits filed as inhibitors | actives 15% (n = 420,000) | DT40 Tdp1-/- hTDP1 cells, no CPT, ATP luminescence, 48 h; also: potency is read from the fitted curve at half-maximal effect; % is scaled to controls: 0 for no effect and ±100 for the full control effect; nearly all actives have a fitted effect of over 55% in size
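Readout: luminescence from CellTiter-Glo after 30 min in the dark at RT. Cells: DT40 Tdp1-/- with stable hTDP1, 400/well. Exposure: compounds alone, ≥48 hr, 37 °C.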
DT40 TDP1 CPT: growth inhibition of DT40 Tdp1-/-;hTDP1 cells with camptothecin (screen for TDP1 inhibitors) | chicken DT40 Tdp1-/-;hTDP1 cells + 20 nM CPT, ATP luminescence, 48 h | Potency, µM (titrated, usually from 46.2 µM), without a hit: at the highest dose activity change, negative = growth inhibition, most hits filed as inhibitors | actives 12% (n = 420,000) | AID 686979; also: potency is read from the fitted curve at half-maximal effect; % is scaled to controls: 0 for no effect and ±100 for the full control effect; nearly all actives have a fitted effect of over 55% in size
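Chicken DT40 Tdp1-/- cells complemented with human TDP1, 400 cells/well, exposed to compounds plus 20 nM camptothecin for at least 48 h at 37 C; viability read as ATP content by CellTiter-Glo luminescence.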
ASM inhibitor: inhibitors of human secretory acid sphingomyelinase | actives 0.006% (n = 340,000) | Potency, µM (top dose mostly 57.5 µM), for inactives: at the top dose activity change, negative = inhibition, most hits filed as inhibitors | AID 504937 | P17405 | placental ASM, HMU-PC fluorogenic substrate, 60 min; also: potency is read from the fitted curve at half-maximal effect
Target sequence (P17405 47-631 limits assumed): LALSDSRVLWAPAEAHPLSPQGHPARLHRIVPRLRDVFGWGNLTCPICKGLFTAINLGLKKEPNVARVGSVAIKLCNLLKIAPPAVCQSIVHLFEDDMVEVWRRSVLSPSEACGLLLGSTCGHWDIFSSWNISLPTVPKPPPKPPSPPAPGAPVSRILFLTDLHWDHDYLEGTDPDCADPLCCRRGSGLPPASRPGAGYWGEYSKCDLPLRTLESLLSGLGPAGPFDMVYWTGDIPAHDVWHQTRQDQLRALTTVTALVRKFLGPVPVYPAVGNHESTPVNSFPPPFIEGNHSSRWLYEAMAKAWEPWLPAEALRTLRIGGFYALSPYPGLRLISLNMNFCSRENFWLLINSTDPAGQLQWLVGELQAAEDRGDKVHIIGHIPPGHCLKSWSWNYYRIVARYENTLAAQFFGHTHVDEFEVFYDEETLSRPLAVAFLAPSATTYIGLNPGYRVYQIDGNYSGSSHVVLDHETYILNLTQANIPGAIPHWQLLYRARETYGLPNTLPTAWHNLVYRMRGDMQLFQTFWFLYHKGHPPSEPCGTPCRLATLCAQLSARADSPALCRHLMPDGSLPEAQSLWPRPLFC
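Human placenta-derived ASM preincubated with compound 10 min at room temperature, then reacted with 9 uM (final) fluorogenic HMU-PC substrate for 60 min at 37 C. Stop solution raises pH to 10; fluorescence read at Ex 386/Em 447 nm.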
Active calls of the source: *; u = inconclusive; x = not tested or not shown. Unless noted, calls follow the shape of the dose curve; as a rule, active = well fitted curve in the direction sought with a large enough effect; inconclusive = small, poorly fitted or top-dose-only effect, or another doubt; inactive = no such curve, though single readings can be large; an effect the other way counts as inactive or inconclusive.

SMILES | HepG2 viability | TGFb inhibitor | IL1B secr inh | DT40 TDP1 no CPT | DT40 TDP1 CPT | ASM inhibitor
CCC1CCCCN1C(=O)CSc1nc(-c2ccc(OC)cc2)cc(C(F)(F)F)n1 (stereo not drawn) | -34% | u | x | 9.2µM* | 23µM* | x
Cc1ccc(NC2CCCN(C(=O)c3cc(C(C)C)nn3C)C2)cc1C (stereo not drawn) | -27% | -18% | 28 | -14% | -15% | x
C#CCn1c(=NC(=O)c2ccc(S(=O)(=O)N3CCCc4ccccc43)cc2)sc2cc(S(N)(=O)=O)ccc21 | 5% | u | 16 | 15µM* | 13µM* | -3%
CC1=C(C(=O)Nc2ccc(F)cc2F)C2(CCCCCC2)OC1=O | -12% | -7% | x | -20% | -13% | x
CN1/C(=C/c2cccc[n+]2C)Sc2ccccc21 | -37% | u | -67* | 0.33µM* | 0.58µM* | -13%
Cc1csc(SCC(=O)Nc2sccc2C(N)=O)n1 | -8% | -5% | -9 | -28% | -15% | 11%
CC(=O)N(C)c1ccc(N=Nc2c(C)[nH]n(-c3ccccc3)c2=O)cc1 | -13% | u | 9 | u | u | -4%
CN(C)c1ccc(NS(=O)(=O)c2cc3c4c(c2)CC(=O)N4CCC3)cc1 | -6% | -6% | 4 | u | u | -6%
CC(=O)NCCNC(=O)C1(C)Cc2c(-c3ccccc3)ccnc2O1 (stereo not drawn) | -7% | 5% | 8 | -13% | -15% | x
O=C(c1cccs1)N1CCN(c2ccc([N+](=O)[O-])cc2F)CC1 | 5% | 4% | 0 | -21% | u | -4%
N#CC1=C2SCN(C3CCCCC3)CN2C(=O)CC1c1ccc(Cl)cc1 (stereo not drawn) | -43% | -27% | x | u | 4.6µM* | x
CSCCC(C(=O)Nc1c(C)cccc1C)N(C)CCc1ccccc1 (stereo not drawn) | -2% | -6% | -2 | 16µM* | 18µM* | x
Cc1ccc(C)c(NC(=O)CCc2c(C)nn(-c3ccc(N4CCCC4)nn3)c2C)c1 | -12% | -24% | x | u | u | x
C=C(C)Cn1c(-c2ccc(OC)cc2)nc2ccccc21 | -18% | 1% | -1 | 15µM* | 13µM* | -2%
CCc1cccc(C)c1NC(=S)N(CCN(C)C)C(C)c1ccco1 (stereo not drawn) | -5% | -7% | -11 | u | 18µM* | 1%
COc1cc(/C=C(\C#N)c2ccccn2)ccc1OCc1ccc(Cl)cc1 | 1% | 9% | -12 | 23µM* | u | 8%
CCOc1ccc(CNC(=O)Cn2c(=O)c3cccn3c3ccc(F)cc32)cc1 | 1% | 4% | x | -12% | -3% | x
COc1ccc(-c2cc(CNc3nc(NC(C)C)nc4cc(-c5ccccc5)sc34)on2)cc1 | -97% | u | -107* | 3.7µM* | 4.1µM* | x
CCN1CCN(CCCNC(=O)CNC(=O)c2nn(-c3ccc(OC)cc3OC)c(=O)c3ccccc23)CC1 | -11% | -11% | 2 | -17% | -22% | 4%
Cc1cc(NC(=O)COC(=O)C2CCC(=O)N2)c([N+](=O)[O-])cc1C (stereo not drawn) | 0% | -1% | 7 | 3% | -4% | -1%
CCCNC(=O)c1ccc(N2CCC3(CC2)CC(c2ccccc2)=NO3)c(NC(=O)c2cccc(OC)c2)c1 | -3% | 6% | 8 | 13µM* | u | -10%
CC(C)OCCCn1c(=O)c2ccccc2n2c(-c3ccccc3)nnc12 | 3% | 2% | x | u | u | x
CC1(C(=O)NS(=O)(=O)c2cccc(C#N)c2)CCN1C(=O)C1(c2ccc(Cl)cc2)CCC1 (stereo not drawn) | 6% | -3% | -14 | 5% | 8% | x
CCOc1ccccc1NC(=O)CCc1c(C)nc2c3cccnc3nn2c1C | -18% | -6% | x | u | u | x
CN1Cc2c(N3CCOCC3)nc3sc(C(=O)c4ccc(Br)cc4)c(N)c3c2CC1(C)C | 10µM* | u | x | 5.2µM* | 4.1µM* | u
SMILES | HepG2 viability | TGFb inhibitor | IL1B secr inh | DT40 TDP1 no CPT | DT40 TDP1 CPT | ASM inhibitor
COC(=O)c1ccc(NC(=O)N2CCc3c([nH]c4ccccc34)C2c2ccc(C)cc2)cc1 (stereo not drawn) | -42% | x | x | 5.8µM* | u | x
COc1cc(C(CC(=O)N2CCCC2)c2c(OC)cc(OC)c3c(-c4ccccc4)cc(=O)oc23)cc(OC)c1OC (stereo not drawn) | -31% | u | u | u | u | -20%
CCOC(=O)c1cc(-c2cccnc2)nn1-c1ccccc1 | -14% | -8% | -98* | u | 17% | 0%
COc1ccc(NC(=O)CSC2=Nc3ccccc3C3=NC(CC(=O)NCc4ccc(F)cc4)C(=O)N23)cc1 (stereo not drawn) | -2% | 4% | x | -15% | -7% | x
CC(CNC(=O)C1CCN(C(=O)c2cc3sccc3n2C)CC1)c1ccccc1 (stereo not drawn) | -31% | -22% | x | u | u | x
COCC(=O)N1CCC(Oc2ccc(C(=O)N3CCCCC3COC)cc2)CC1 (stereo not drawn) | -19% | 2% | 9 | 15% | -5% | 0%
CN(C)S(=O)(=O)c1ccc(C(=O)NCc2cccs2)cc1 | -4% | 4% | -5 | 1% | 2% | -2%
CCOC(=O)c1scc(-c2ccc(C)cc2)c1S(=O)(=O)Nc1cc(Cl)ccc1OC | 5% | -16% | x | 3.3µM* | 5.8µM* | x
CCCCn1c(N)c(N(C(=O)CSc2nnnn2-c2ccccc2)C2CCCC2)c(=O)[nH]c1=O | -5% | 0% | 4 | 2% | 4% | 0%
CN(C(=O)c1ccc(NC(=O)C2CCN(C(=O)OC(C)(C)C)CC2)cc1)C1CCC1 | -24% | -7% | -2 | 18µM* | 18µM* | 0%
O=S(=O)(c1ccccc1)N1CCC2(CC1)CN(c1ccncc1)C2 | x | x | x | 9.2µM* | u | x
Cc1ccccc1N=Nc1c(C)[nH]n(C(N)=S)c1=O | -18% | u | 0 | 1.2µM* | 1.2µM* | -7%
CC(C)(C)c1cc(Cl)c(O)c(NC(=S)NC(=O)c2cccnc2)c1 | 4% | u | 9 | 6.5µM* | 4.6µM* | 2%
CC(NC(=O)C(=O)NCCN1CCN(C(=O)c2ccccc2Br)CC1)c1ccccc1 (stereo not drawn) | -6% | 2% | 6 | -4% | -8% | 0%
Cc1c(CCNC(=O)c2ccc(C(C)(C)C)cc2)sc2nc(-c3ccc(F)cc3)nn12 | 4% | 0% | x | 13µM* | 15µM* | x
O[C@H]1C[C@H](c2ccc(Cl)cc2)N(CC2CCCCC2)C[C@@H]1n1cc(C2CC2)nn1 | 16µM* | u | u | 6.5µM* | 5.8µM* | x

Compound activity from PubChem BioAssay.
